Assay [1] in a line: qHTS assay to identify aromatase inhibitors - cell viability counter screen (AID 743084).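 Note: cells stimulated with testosterone during compound exposure; nearly all actives have a fitted effect of over 55% in size.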
Assay [2] addresses Aryl hydrocarbon receptor (Homo sapiens) (UniProt P35869). The assay is described as follows: qHTS assay to identify small molecule that activate the aryl hydrocarbon receptor (AhR) signaling pathway (AID 743085).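 Note: HG2L7.5c1 human HepG2 liver cells with stably integrated DRE-driven firefly reporter; series mostly up to about 70 µM; nearly all actives have a fitted effect of over 15% in size.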 The essentials: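 24 h compound exposure, 37C, HepG2-derived HG2L7.5c1 cells with DRE-responsive luciferase. Readouts: fluorescence viability, then luminescence at room temperature after 30 min.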
A general note: In qHTS, concentration-response curves come from the screen itself.

Assay [3] deals with Peroxisome proliferator-activated receptor gamma (Homo sapiens) (UniProt P37231). The assay is described as follows: qHTS assay to identify small molecule agonists of the peroxisome proliferator-activated receptor gamma (PPARg) signaling pathway (AID 743094; active = well fitted activation curve with a large enough effect in the signal ratio in the repeat runs, not every such curve was filed as active; the % refers to the signal ratio). The essentials: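 Compounds dissolved in DMSO were added to PPARg UAS-bla HEK293H cells for 17 h at 37C, and reporter expression was quantified by fluorescence intensity after 1 h with LiveBLAzer B/G FRET substrate.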
Peroxisome proliferator-activated receptor gamma (Homo sapiens), sequence (P37231 whole entry, looked up): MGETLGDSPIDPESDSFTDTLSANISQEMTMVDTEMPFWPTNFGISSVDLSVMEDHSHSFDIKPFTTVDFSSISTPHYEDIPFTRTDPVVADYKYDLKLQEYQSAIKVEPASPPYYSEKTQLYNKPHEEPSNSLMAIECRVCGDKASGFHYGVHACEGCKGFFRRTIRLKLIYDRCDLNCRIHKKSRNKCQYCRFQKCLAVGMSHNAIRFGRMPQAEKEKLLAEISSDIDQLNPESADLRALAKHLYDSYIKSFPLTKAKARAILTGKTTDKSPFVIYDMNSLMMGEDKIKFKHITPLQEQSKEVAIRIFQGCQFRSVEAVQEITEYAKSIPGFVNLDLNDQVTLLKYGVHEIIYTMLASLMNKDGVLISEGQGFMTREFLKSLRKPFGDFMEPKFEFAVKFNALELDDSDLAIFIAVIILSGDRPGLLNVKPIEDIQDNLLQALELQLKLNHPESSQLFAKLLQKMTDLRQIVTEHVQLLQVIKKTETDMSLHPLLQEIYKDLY

A short description of assay [4]: qHTS assay for small molecule agonists of the antioxidant response element (ARE) signaling pathway - cell viability counter screen (AID 743203; calls by dose curve; note: nearly all actives have a fitted effect of over 55% in size). Put shortly:
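Following 16 hrs of compound treatment at 37C, HepG2 cells with an ARE-controlled beta-lactamase gene were lysed with CellTiter-Glo. Luminescence was read after 30 min at room temperature.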

Assay [5] is described as follows: qHTS assay for small molecule activators of the heat shock response signaling pathway - cell viability counter screen (AID 743209). Note: nearly all actives have a fitted effect of over 50% in size. The essentials:
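Readout: CellTiter-Glo luminescence, 30 min at room temperature. System: HSE-bla HeLa cells, 1500/well, plated overnight. Treatment: compounds in DMSO, 5 h at 37 C.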

A short description of assay [6]: qHTS assay for small molecule activators of the heat shock response signaling pathway (AID 743210; active = well fitted activation curve with a large enough effect in the signal ratio in the repeat runs, with a control signal flat, not every such curve was filed as active; the % refers to the signal ratio; note: series mostly up to about 63 µM). Put shortly:
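HSE-bla HeLa cells (beta-lactamase reporter under heat shock response elements), plated overnight, then exposed to compounds 5 h at 37 C; LiveBLAzer B/G FRET substrate added, 2.5 h at room temperature, fluorescence intensity read.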

A short description of assay [7]: qHTS assay to identify small molecule agonists of the peroxisome proliferator-activated receptor delta (PPARd) signaling pathway - cell viability counter screen (AID 743211). Note: nearly all actives have a fitted effect of over 55% in size. Put shortly: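 Luminescent ATP viability assay (CellTiter-Glo, 30 min RT) in UAS-bla HEK293H cells carrying the PPAR delta reporter construct, 3000 cells/well, after a 17 h compound treatment at 37 C.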

Assay [8] deals with Peroxisome proliferator-activated receptor delta (Homo sapiens) (UniProt Q03181). The assay is described as follows: qHTS assay to identify small molecule agonists of the peroxisome proliferator-activated receptor delta (PPARd) signaling pathway (AID 743212; calls by dose curve). The essentials: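 GeneBLAzer UAS-bla HEK293H cells carrying a PPARδ construct were exposed to compounds at 37 °C. Beta-lactamase activity was read by FRET fluorescence after 2 h at room temperature with LiveBLAzer B/G substrate.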
Peroxisome proliferator-activated receptor delta (Homo sapiens), sequence (Q03181 whole entry, looked up): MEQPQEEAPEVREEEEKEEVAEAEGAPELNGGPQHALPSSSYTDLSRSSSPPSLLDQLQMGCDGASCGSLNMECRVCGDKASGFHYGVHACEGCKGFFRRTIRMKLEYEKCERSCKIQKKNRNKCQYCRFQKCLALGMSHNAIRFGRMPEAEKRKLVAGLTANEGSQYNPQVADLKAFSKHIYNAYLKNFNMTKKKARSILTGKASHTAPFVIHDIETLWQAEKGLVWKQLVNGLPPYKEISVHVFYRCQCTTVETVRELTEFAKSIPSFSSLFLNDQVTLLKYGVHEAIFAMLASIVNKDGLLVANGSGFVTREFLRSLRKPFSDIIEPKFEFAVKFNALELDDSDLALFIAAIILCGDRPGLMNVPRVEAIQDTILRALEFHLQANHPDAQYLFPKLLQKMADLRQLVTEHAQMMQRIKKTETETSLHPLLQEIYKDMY

The nature of assay [9]: qHTS assay to identify small molecule antagonists of the peroxisome proliferator-activated receptor delta (PPARd) signaling pathway - cell viability counter screen (AID 743213). Note: nearly all actives have a fitted effect of over 50% in size. Put shortly: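 CellTiter-Glo was added to PPARd-bla HEK293H wells following 17 h compound treatment in the presence of 300 nM L165041. Luminescence was recorded after 30 min at room temperature.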

Assay [10] has as its target Peroxisome proliferator-activated receptor delta (Homo sapiens) (UniProt Q03181). As to the kind of experiment: qHTS assay to identify small molecule antagonists of the peroxisome proliferator-activated receptor delta (PPARd) signaling pathway (AID 743215; active = well fitted inhibition curve with a large enough effect in the signal ratio in the repeat runs, not every such curve was filed as active; the % refers to the signal ratio;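 note: cells stimulated with agonist L165041 at 300 nM final during compound exposure; series mostly up to about 62 µM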). The essentials:
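HEK293H UAS-bla, PPARd; agonist L165041 300 nM final with cpd in DMSO; 37 C 17 h; FRET substrate, RT 2 h; fluorescence intensity.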

Assay [11] addresses Bile acid receptor (Homo sapiens) (UniProt Q96RI1). As to the kind of experiment: qHTS assay to identify small molecule antagonists of the farnesoid-X-receptor (FXR) signaling pathway (AID 743217; active = well fitted inhibition curve with a large enough effect in the signal ratio in the repeat runs, not every such curve was filed as active; the % refers to the signal ratio). The essentials: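 GeneBLAzer FXR-UAS-bla HEK 293T, CDCA-stimulated (50 uM final). Compound treatment 16 h, 37 °C. Detection: beta-lactamase cleavage of B/G FRET substrate, fluorescence.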

Assay [12] is described as follows: qHTS assay to identify small molecule agonists of the farnesoid-X-receptor (FXR) signaling pathway - cell viability counter screen (AID 743218). Note: nearly all actives have a fitted effect of over 45% in size. The essentials: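 Parallel cytotoxicity test: compound-treated (16 h, 37 C) HEK 293T FXR-bla reporter cells were lysed with CellTiter-Glo and luminescence recorded.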
Assay [13] has as its target Bile acid receptor (Homo sapiens) (UniProt Q96RI1). The assay is described as follows: qHTS assay to identify small molecule agonists of the farnesoid-X-receptor (FXR) signaling pathway (AID 743220; active = well fitted activation curve with a large enough effect in the signal ratio in the repeat runs, not every such curve was filed as active; the % refers to the signal ratio). The essentials:
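Beta-lactamase reporter under UAS control in GeneBLAzer FXR HEK 293T cells (5000/well) measured with LiveBLAzer FRET substrate after 2 h at room temperature. Compound exposure lasted 16 h at 37C.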

A short description of assay [14]: qHTS assay to identify small molecule antagonists of the farnesoid-X-receptor (FXR) signaling pathway - cell viability counter screen (AID 743221; active = well fitted cell-killing curve with a large enough effect in the repeat runs, not every such curve was filed as active; note: nearly all actives have a fitted effect of over 50% in size). The essentials: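 In GeneBLAzer FXR-UAS-bla HEK 293T cells stimulated with 50 uM chenodeoxycholic acid (final), compounds acted for 16 h at 37 C. Viability was assessed afterwards by CellTiter-Glo luminescence.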
In assay [15] the target is Vitamin D3 receptor (Homo sapiens) (UniProt P11473). As to the kind of experiment: qHTS assay to identify small molecule agonists of the vitamin D receptor (VDR) signaling pathway (AID 743222; calls by dose curve). Put shortly:
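In VDR-bla cells, compound-induced beta-lactamase expression is quantified by FRET substrate fluorescence. Treatment lasts 16 h at 37C; substrate develops 2 h at room temperature.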

Assay [16] shares this target. The assay is described as follows: qHTS assay to identify small molecule antagonists of the vitamin D receptor (VDR) signaling pathway (AID 743223; active = well fitted inhibition curve with a large enough effect in the signal ratio in the repeat runs, not every such curve was filed as active; the % refers to the signal ratio). Put shortly: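 Agonist 1alpha,25-dihydroxyvitamin D3 (3 nM in well) was added with each compound to VDR-bla cells preincubated 4 h. Cells stood 16 h at 37C, then FRET substrate 2 h at room temperature; fluorescence intensity recorded.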

Assay [17] is described as follows: qHTS assay to identify small molecule that activate the aryl hydrocarbon receptor (AhR) signaling pathway - cell viability counter screen (AID 743086).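 Note: HepG2 liver cells carrying the AhR DRE luciferase reporter; series mostly up to about 70 µM; nearly all actives have a fitted effect of over 45% in size.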 Put shortly: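 HepG2-AhR-luc (HG2L7.5c1) cells, 4000/well, treated 24 h at 37 C with compound; viability measured as CellTiter-Fluor fluorescence after 30 min in the same wells as the luciferase read.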
In assay [18] the target is Peroxisome proliferator-activated receptor gamma (Homo sapiens) (UniProt P37231). The assay is described as follows: qHTS assay to identify small molecule antagonists of the peroxisome proliferator-activated receptor gamma (PPARg) signaling pathway (AID 743191; calls by dose curve; note: nearly all actives have a fitted effect of over 30% in size; note: potency is the fitted concentration of half-maximal effect). The essentials:
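GeneBLAzer PPARg UAS-bla HEK293H cells, 5 h post-plating, exposed to compounds 17 h at 37C. LiveBLAzer B/G FRET substrate added for 1 h at room temperature; beta-lactamase reporter read by fluorescence intensity.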

The nature of assay [19]: qHTS assay to identify small molecule antagonists of the peroxisome proliferator-activated receptor gamma (PPARg) signaling pathway - cell viability counter screen (AID 743194). Note: nearly all actives have a fitted effect of over 55% in size. The note with it: Potency: co-treated with 50 nM rosiglitazone. Put shortly: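 Cytotoxicity counter screen in PPARg-bla HEK293H cells, same wells as reporter assay. Compounds plus 50 nM rosiglitazone (final) for 17 h at 37 C, then viability read by CellTiter-Glo luminescence.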

The nature of assay [20]: qHTS assay for small molecule agonists of the antioxidant response element (ARE) signaling pathway (AID 743202; active = well fitted activation curve with a large enough effect in the signal ratio in the repeat runs, not every such curve was filed as active; the % refers to the signal ratio). The essentials: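 ARE-bla HepG2 cells (beta-lactamase reporter under the antioxidant response element), plated 5 hours, then exposed to compounds 16 hours at 37 C. LiveBLAzer B/G FRET substrate added for 2 hours at room temperature; fluorescence intensity read.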

Inconclusive results are not listed. Active and inactive are the calls of the source. Unless noted, calls come from the whole dose curve; as a rule, active = well fitted curve in the direction sought with a large enough effect in the repeat runs; inconclusive = weak or mixed curves; inactive = no such curve, though single readings can be large; an effect the other way counts as inactive or inconclusive.

Aryl hydrocarbon receptor (Homo sapiens), sequence (P35869 whole entry, looked up): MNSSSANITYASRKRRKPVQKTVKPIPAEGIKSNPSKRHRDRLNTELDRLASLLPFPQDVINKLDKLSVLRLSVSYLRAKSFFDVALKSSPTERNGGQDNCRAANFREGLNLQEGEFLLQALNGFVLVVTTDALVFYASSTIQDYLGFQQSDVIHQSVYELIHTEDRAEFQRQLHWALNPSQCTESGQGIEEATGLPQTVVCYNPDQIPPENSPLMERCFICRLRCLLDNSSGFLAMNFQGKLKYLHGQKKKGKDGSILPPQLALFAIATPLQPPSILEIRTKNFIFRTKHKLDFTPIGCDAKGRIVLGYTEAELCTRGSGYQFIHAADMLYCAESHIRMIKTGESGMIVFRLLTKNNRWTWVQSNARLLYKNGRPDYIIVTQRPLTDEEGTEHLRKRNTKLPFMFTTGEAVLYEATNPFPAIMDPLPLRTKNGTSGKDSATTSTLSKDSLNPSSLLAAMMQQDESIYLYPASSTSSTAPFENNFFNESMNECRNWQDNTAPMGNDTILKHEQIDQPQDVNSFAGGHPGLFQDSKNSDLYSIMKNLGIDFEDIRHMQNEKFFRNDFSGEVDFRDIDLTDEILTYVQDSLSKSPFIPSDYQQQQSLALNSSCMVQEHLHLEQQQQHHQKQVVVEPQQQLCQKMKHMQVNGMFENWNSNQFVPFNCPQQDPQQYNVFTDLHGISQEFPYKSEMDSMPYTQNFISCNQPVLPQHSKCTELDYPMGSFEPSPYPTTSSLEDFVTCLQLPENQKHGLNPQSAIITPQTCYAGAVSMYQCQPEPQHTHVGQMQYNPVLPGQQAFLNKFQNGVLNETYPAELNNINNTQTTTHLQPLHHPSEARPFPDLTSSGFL
Vitamin D3 receptor (Homo sapiens), sequence (P11473 whole entry, looked up): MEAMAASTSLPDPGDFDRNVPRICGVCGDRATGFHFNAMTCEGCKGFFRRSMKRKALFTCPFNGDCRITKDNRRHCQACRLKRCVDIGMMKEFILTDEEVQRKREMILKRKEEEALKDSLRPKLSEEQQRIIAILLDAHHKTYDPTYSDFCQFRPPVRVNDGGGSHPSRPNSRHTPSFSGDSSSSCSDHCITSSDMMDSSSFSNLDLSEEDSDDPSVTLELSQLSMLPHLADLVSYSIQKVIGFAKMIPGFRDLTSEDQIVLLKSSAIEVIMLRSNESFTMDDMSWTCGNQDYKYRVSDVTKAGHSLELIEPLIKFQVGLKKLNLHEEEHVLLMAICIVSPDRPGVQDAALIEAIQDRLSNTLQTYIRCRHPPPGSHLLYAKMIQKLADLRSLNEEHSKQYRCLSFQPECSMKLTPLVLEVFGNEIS
Bile acid receptor (Homo sapiens), sequence (Q96RI1 whole entry, looked up): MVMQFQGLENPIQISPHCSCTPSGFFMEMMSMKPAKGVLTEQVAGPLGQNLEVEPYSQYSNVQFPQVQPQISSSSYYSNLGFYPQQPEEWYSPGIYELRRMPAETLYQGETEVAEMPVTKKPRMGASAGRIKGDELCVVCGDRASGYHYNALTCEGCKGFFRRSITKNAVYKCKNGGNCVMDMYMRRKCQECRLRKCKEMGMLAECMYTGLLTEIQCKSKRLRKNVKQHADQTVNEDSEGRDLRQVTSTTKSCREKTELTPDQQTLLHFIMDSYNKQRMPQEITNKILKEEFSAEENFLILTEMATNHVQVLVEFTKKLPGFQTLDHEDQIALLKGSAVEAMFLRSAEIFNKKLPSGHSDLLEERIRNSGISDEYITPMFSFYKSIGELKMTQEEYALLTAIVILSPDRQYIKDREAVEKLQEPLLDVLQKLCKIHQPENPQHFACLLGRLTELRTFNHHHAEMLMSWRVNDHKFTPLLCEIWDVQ

Take `O=C(C(Cl)(Cl)Cl)C(Cl)(Cl)Cl`: the Potency entry in assay [1], in assay [2], in assay [3], in assay [4], in [5] and in [7] was “inactive” throughout. The Potency entry in [9], in assay [10], in assay [11], in assay [12] and in [14] was “inactive” throughout. Besides, the compound was called inactive in [6], in [8], in assay [13], in assay [15] and in assay [16].

Turning to `Cn1cc[n+](C)c1` (tested in a mixture with another compound), the Potency result in [1], in [17], in assay [3], in [18], in [19] and in assay [20] was “inactive” in each case. Besides, the Potency entry in [4], in assay [5], in assay [7], in [10], in assay [11] and in assay [14] was “inactive” in each case. Further, the compound was called inactive in [6], in assay [8] and in assay [13].

As for `ClCc1ccccc1`, the Potency entry in assay [1], in assay [17], in [3], in assay [19], in assay [20] and in assay [4] was “inactive” in each case. Also, the Potency result in [5], in assay [7], in assay [9], in [10], in assay [12] and in [14] was “inactive” in each case. The outcome in [8], in assay [15] and in assay [16] was inactive.

As to `CCCCNP(N)(N)=S`, the Potency result in assay [1], in assay [17], in assay [3], in assay [18], in assay [19] and in [4] was “inactive” in each case. For the same compound, the Potency entry in assay [5], in [7], in assay [9], in [10], in [11] and in assay [12] was “inactive” throughout. In assay [14], the Potency result was “inactive”. The call in assay [6], in assay [8], in [13] and in assay [15] was inactive.

For `ClCC(Br)CBr` (configuration not stated), the Potency result in [1], in assay [17], in assay [3], in [18], in [19] and in assay [20] was “inactive” throughout. Further, the Potency entry in assay [4], in assay [5], in [7], in assay [9], in [12] and in assay [14] was “inactive” throughout. In addition, the compound was called inactive in assay [6] and in assay [15].

Turning to `CC(O)(CS(=O)(=O)c1ccc(F)cc1)C(=O)Nc1ccc(C#N)c(C(F)(F)F)c1` (configuration not stated), the Potency result in assay [1], in [17], in [3], in [18], in assay [19] and in [5] was “inactive” each time. The Potency entry in assay [7], in assay [10], in [12] and in assay [14] was “inactive” each time. For the same compound, the call in [6], in [8] and in [15] was inactive.

For the compound `Cc1ccccc1C(=O)Nc1cccc(OC(C)C)c1`, the Potency entry in [1], in assay [17], in assay [3], in [4], in assay [5] and in assay [7] was “inactive” throughout. Further, the Potency entry in [9], in [10] and in assay [14] was “inactive” in each case. The Potency in [18] is 49 µM (active). The compound was called inactive in assay [6] and in [8].

In the case of `O=[N+]([O-])c1cc(C(F)(F)F)cc([N+](=O)[O-])c1Cl`, the Potency entry in assay [1], in assay [2], in assay [18], in [19], in assay [4] and in [5] was “inactive” in each case. Also, the Potency result in assay [7], in assay [9], in assay [10], in assay [11] and in assay [14] was “inactive” in each case. In addition, the call in assay [6], in [13] and in assay [15] was inactive.

In the case of `ClP(Cl)(Cl)(Cl)Cl`, the Potency entry in assay [1], in assay [2], in assay [18], in [19], in assay [4] and in [5] was “inactive” each time. Further, the Potency result in assay [7], in assay [9], in [10], in assay [11] and in [14] was “inactive” each time. The result in assay [6], in assay [8], in assay [13], in assay [15] and in assay [16] was inactive.

The record behind these values is PubChem BioAssay (Tox21).
